# Values joined by “and” are separate entries in the source; they are usually repeats but may differ in a detail not shown here. Equal values may be shown once. Compounds without any hit were thinned out: in the full panel of roughly 83,000, 20% have a hit.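 Cell lines were cultured in 96-well plates, exposed to a single compound concentration, and assessed for percent growth 48 hours later.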 Values without a mark were called inactive. Active and inactive are the calls of the source. Rule for the calls: active = growth percent below 10; inactive = the rest.
# Experiments:
# Test in all cases: NCI-60 one-dose screen, 48 h (100 = growth as untreated, 0 = no growth, -100 = all killed)
# Conditions in all cases: 10 µM unless noted
# [1] = test system: NCI-H23 lung
# [2] = test system: NCI-H226 lung
# [3] = test system: NCI-H322M lung
# [4] = test system: HOP-62 NSCLC
# [5] = test system: NCI-H460 lung
# [6] = test system: HOP-92 NSCLC
# [7] = test system: NCI-H522 lung
# [8] = test system: A549/ATCC NSCLC
# [9] = test system: 786-0 renal
# [10] = test system: COLO 205 colon
# [11] = test system: DU-145 prostate
# [12] = test system: K-562 leukemia
# [13] = test system: MALME-3M melanoma
# [14] = test system: MDA-MB-231 breast
# [15] = test system: RXF 393 renal
# [16] = test system: SF-268 CNS
# [17] = test system: SF-295 CNS
# [18] = test system: SF-539 CNS
# [19] = test system: UACC-257 melanoma
# [20] = test system: M14 melanoma
SMILES,growth [1],growth [2],growth [3],growth [4],growth [5],growth [6],growth [7],growth [8],growth [9],growth [10],growth [11],growth [12],growth [13],growth [14],growth [15],growth [16],growth [17],growth [18],growth [19],growth [20]
O=C1CCC(=O)N1CC1CC2CCC1C2 (stereo not given),92.7% and 102%,95.9% and 92.2%,104% and 80.5%,96.2% and 86.7%,107% and 102%,99.9% and 101%,91.8% and 95.2%,111% and 99.1%,98.5% and 97.6%,117% and 92.5%,127% and 98.7%,71.2% and 94.1%,98.1% and 87.7%,98.8%,105% and 106%,100% and 95.2%,83.4% and 90.2%,101% and 87.8%,104% and 83.5%,103% and 95.6%
CCCCC/C(C)=N\NC(N)=S,89.5%,86%,90.4%,89.8%,94.8%,93.2%,89.3%,78.4%,101%,92.8%,85.2%,58.7%,83.7%,85.9%,85.7%,88.2%,83.4%,103%,60%,74.5%
O=C1C2=C(Nc3cc(Cl)ccc3N2)OC1c1c[nH]c2ccc(COc3ccccc3)cc12 (stereo not given),59.3%,2.7% (active),64.7%,-14.7% (active),59.7%,42.3%,54.8%,74.2%,38.8%,111%,73.7%,79.7%,74%,59.5%,43.9%,30.4%,33.5%,53.8%,80.3%,94.2%
CCOC(=O)NC(N)=O,103% and 99%,99.8% and 96.5%,93% and 105%,88.5% and 111%,105% and 104%,102%,89.4% and 103%,104% and 107%,97.3% and 101%,110% and 118%,111% and 119%,90.7% and 110%,93.3%,118% and 102%,114%,106% and 119%,99.9% and 93.2%,95.6% and 99.2%,94% and 97.1%,101%
OC1CCCN(Cc2ccccc2)C1 (stereo not given),103%,106%,113%,107%,107%,106%,101%,85.4%,115%,102%,121%,111%,104%,103%,107%,102%,114%,109%,93.9%,98.7%
O=C(O)COc1ccccc1F,106%,94.2%,106%,117%,101%,96.3%,106%,110%,102%,114%,108%,92.5%,108%,115%,92.3%,107%,106%,97.4%,115%,103%
CC(=O)Oc1cc(C)c(OC(C)=O)c(C)c1C,97.3%,101%,112%,102%,105%,112%,103%,107%,108%,121%,105%,90.9%,91.4%,91.4%,125%,107%,107%,101%,105%,112%
CC(=O)C[n+]1ccccc1Sc1ccc(Cl)cc1,100%,91.1%,99.6%,107%,77%,98.8%,108%,84.6%,82.6%,109%,95%,90.9%,97.1%,52.3%,109%,74.9%,82.9%,68.8%,99%,99.3%
CCOc1ccc(/C=C\C(=O)O)cc1,109%,114%,107%,135%,109%,86.9%,115%,104%,104%,129%,111%,103%,105%,108%,138%,115%,103%,110%,109%,110%
Nc1[nH][nH]c(=O)c1N=Nc1ccccc1,98.7% and 99%,106% and 91.8%,129% and 102%,104% and 105%,99.8% and 117%,101%,88.9% and 79.1%,103% and 110%,113% and 109%,107% and 112%,109% and 111%,137% and 92.5%,128% and 115%,93.8% and 119%,123% and 107%,103% and 114%,111% and 114%,102% and 106%,109%,102% and 112%
CSc1nc(N)c(N)c(N)n1,97.9%,91.9%,106%,92.6%,104%,86.6%,70.1%,95.1%,109%,117%,106%,101%,96.6%,97.6%,115%,107%,108%,103%,96.9%,102%
NC(=O)Cc1nc(O)cc(=O)[nH]1,107%,99.1%,103%,81.6%,105%,91.7%,77%,89.8%,98.4%,108%,115%,102%,103%,96.5%,107%,102%,96.5%,101%,86.4%,101%

# From PubChem BioAssay (NCI)
